# HCMV antiviral – blocks human cytomegalovirus replication. HFF cells, HCMV-luciferase reporter, 72 h; hits give low values. activity change, negative = inhibition, % at 57.5 µM. 4.5% of 410,000 active. AID 1259415; in the data active means activity change below about -60%; inconclusive means no clear call, values can overlap the other calls; inactive means above about -39%; further: on the % scale 0 is the no-effect control and ±100 the full control effect
#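 Two-dose cell screen: HFF monolayers treated with compounds and infected with luciferase-expressing HCMV at 1 PFU/cell, 72 h at 37C, then lysed for luciferase measurement.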
# CHX counter – counter-screen for Shiga toxin inhibitors: cycloheximide protein synthesis inhibition. cell reporter, cycloheximide protein synthesis inhibition counterscreen. max response, %. 12% of 300,000 active. AID 2314; in the data active means max response mostly above about 13%, no sharp cut-off; inactive means mostly below about 14%; further: read at 38.3 µM for the half of the compounds with a filed dose; 0% is about no effect
# Shiga toxin inh – blocks Shiga toxin action in Vero cells. 9.2% of 290,000 active. Vero cells, Shiga toxin protein synthesis inhibition reporter. inhibition, % at 38.7 µM. AID 2315; in the data active means inhibition mostly above about 28%, no sharp cut-off; inactive means mostly below about 43%; further: 0% is about no effect
# Pf growth 96h – P. falciparum growth inhibition at 96 hour, primary screen for plastid delayed-death inhibitors. P. falciparum luciferase reporter growth, 96 h. Potency, µM (doses to about 28.7 µM), for inactives: at the top dose activity change, negative = inhibition, actives largely listed as inhibitors. 6.9% of 320,000 active. AID 504834; further: potency means the concentration at half of the fitted maximal effect; on the % scale 0 is the no-effect control and ±100 the full control effect
#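 Delayed-death screen, second-generation endpoint: infected erythrocytes, 2% hematocrit, 0.05% parasitemia final; 96 hours at 37 C, 5% CO2; luciferase detection reagent; luminescence decrease equals reduced growth.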
# Pf growth 48h – inhibits P. falciparum growth in the first generation, 48 h; AID 504832; P. falciparum luciferase growth in erythrocytes, 48 h; Potency, µM (series often up to 28.7 µM), inactives show at the top dose activity change, negative = inhibition, most hits filed as inhibitors; 5.9% of 310,000 active; further: potency means the concentration at half of the fitted maximal effect; on the % scale 0 is the no-effect control and ±100 the full control effect
#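 Cell-based growth assay: transgenic P. falciparum expressing firefly luciferase, cultured in red cells within RPMI 1640 containing 0.5% w/v Albumax, 24 mM bicarbonate and gentamycin. A drop in luciferase activity indicates inhibition.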
# HCV inh – blocks hepatitis C virus. Huh7.5.1 HCVcc-Cre infection, luciferase reporter, 44 h. 3.4% of 340,000 active. Potency, µM (series often up to 41.8 µM), without a hit: at the highest dose activity change, negative = inhibition, hits mostly inhibitors. AID 651820; further: potency means the concentration at half of the fitted maximal effect; on the % scale 0 is the no-effect control and ±100 the full control effect
#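 Infectious HCV cell culture screen: compound-treated cells (1,000/well, pre-plated 4 h) are infected with HCVcc-Cre at roughly 0.5 moi and grown 44 h. Infection is quantified by luciferase signal after 15 min substrate incubation at room temperature.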
# The depositor's hits bear a star; i = inactive; u = inconclusive; x = no result shown; + = active, no number; [ ] = dose if it differs, or a comment. In the library only some 21% were active in any assay of this set; here they are far more common. Unless noted, the call rests on the fitted dose curve; in most records, active means well fitted inhibition curve with a large enough effect; inconclusive means small, poorly fitted or top-dose-only effect, or another doubt; inactive means no such curve, though single readings can be large or run the other way.
SMILES,HCMV antiviral,CHX counter,Shiga toxin inh,Pf growth 96h,Pf growth 48h,HCV inh
Cc1ccc(-c2cn(-c3ccccc3)c(=S)[nH]2)cc1C,53.7,63.9*,113.3*,u,x,-10.8%
CCc1cc2c(=O)oc(-c3ccccc3F)nc2s1,-21.0,14.4*,x,-5.2%,2.9%,9.0%
COc1cccc(NC(=O)COC(=O)C2C3CC4OC(=O)C2C4C3)c1 (stereo not drawn),3.3,20.9*,28.7,7.2%,6.5%,-13.3%
COc1cccc(CNCC2CCCO2)c1 (stereo not drawn),13.5,-2.5,x,-19.9%,0.0%,6.6%
COc1ccc(-c2nc(CS(=O)CC(=O)NCCC3=CCCCC3)c(C)o2)cc1 (stereo not drawn),51.4,30.6*,81.5,u,x,-24.1%
COC(=O)C(NC(=O)CCc1c(C)nc2ncnn2c1C)C(C)C (stereo not drawn),105.9,0.5,-7.7,13.1µM*,64.6%,18.0%
COC(=O)C1=CN(Cc2ccc(C)cc2)C=C(C(=O)OC)C1c1cc(OC)c(OC)c(OC)c1,24.6,-0.5,-8.5,u,1.47µM*,u
NC1=NC(=Nc2ccc(Cl)cc2)c2ccccc21,-4.6,47.4*,26.9,-0.8%,-3.5%,5.3%
Cc1ccccc1C(=O)c1cccn1CC(=O)NCC1CCCO1 (stereo not drawn),-17.6,-0.6,-23.2,10.4µM*,-2.4%,15.4%
O=c1c2ccccc2nnn1CSc1nnnn1-c1ccc(O)cc1,-26.8,32.4*,67.3*,46.6%,38.5%,0.5%
O=C(Nc1ccc(OCC(F)(F)C(F)F)c(C(F)(F)F)c1)c1ccc(Cl)cc1,-94.9*,x,x,x,x,7.94µM*
S=C(c1ccc(-c2ccccc2Cl)o1)N1CCOCC1,x,23.7*,93.4*,x,128.8%,u
CN(CCc1ccccc1)C(=O)c1ccc(NC(=O)Cc2cccc(NC(=O)C3CCN(C(=O)c4ccccc4)CC3)c2)cc1,-22.1,x,x,x,x,-12.6%[8.37 µM]
COc1cccc(C(=O)c2c[nH]c(C(=O)NCc3ccco3)c2)c1,87.3,23.4*,17.6,-20.3%,23.5%,-12.6%
Cc1sc2ncn(CC(=O)N3CCN(c4ccccc4)CC3)c(=O)c2c1S(=O)(=O)N1CCOCC1,0.0,-5.4,-22.9,u,-2.3%,8.9%
Cc1cccc(-n2nnnc2SCn2nnc3ccccc3c2=O)c1,-35.0,23.0*,53.2,u,23.3%,-28.8%
COc1ccc(OC)c(-n2c(=S)[nH]c3cc(C(=O)N4CCN(c5ccccc5)CC4)ccc3c2=O)c1,-27.1,17.6,31.5,u,u,20.3%
CCN(C(=O)c1cc2c(=O)oc3ccc(C)cc3c2s1)c1ccccc1C,12.9,x,x,x,x,x
CCOC(=O)C1CCN(CC(=O)c2c(C)[nH]c3ccccc23)CC1,23.2,-0.2,14.3,-12.8%,-11.7%,-7.7%
Nc1sc(-c2ccccc2)cc1C(=O)NCCc1ccc(Cl)cc1,19.1,x,x,x,x,x
COc1ccc(Cl)cc1NC(=O)c1ccco1,-4.7,-2.8,-8.3,x,8.0%,11.2µM*
CNc1c(NC(=O)COc2ccc(Cl)cc2)c(=O)oc2ccccc12,-37.0,23.4,21.5,u,10.4µM*,-15.1%
O=C(CSc1nnc(C2COc3ccccc3O2)o1)Nc1nccs1 (stereo not drawn),x,6.4,27.5,1.31µM*,0.7%,-2.4%
COc1cc(-c2nnn(CC(=O)NC3CCS(=O)(=O)C3)n2)ccc1OCc1ccccc1 (stereo not drawn),45.7,16.9*,44.4*,216.9%,40.0%,-19.5%
COc1ccc(CNc2oc(COc3ccccc3)nc2C#N)cc1,4.7,20.3*,40.2*,u,-1.8%,u
SMILES,HCMV antiviral,CHX counter,Shiga toxin inh,Pf growth 96h,Pf growth 48h,HCV inh
CCOC(=O)CCCCC(=O)c1[nH]c(=O)[nH]c1CSc1nc(C)cc(C)n1,48.2,-4.0,-5.5,7.2%,x,4.9%
COc1ccc(-c2nc3ccc(C(=O)NCC(OC)OC)cc3nc2-c2ccc(OC)c(OC)c2)cc1OC,37.2,0.9,-4.2,13.0%,4.15µM*,-27.4%
Cc1cc(OCC(=O)Nc2ccncc2)cc(C)c1Cl,-63.6*,-1.1,-16.3,-17.7%,-24.8%,12.6µM*
Cc1ccc(C)c(NC(=S)/C(=C(\[O-])c2ccc(OC(F)F)cc2)[n+]2ccccc2)c1,14.0,9.8,-10.7,u,u,19.6%
COc1cc(/C=C/C(=O)OCC(=O)NCc2ccc(F)cc2)ccc1O,37.9,x,x,x,x,u
CCn1cc(CNCc2ccc(OCC(O)CN(C)Cc3ccccc3)cc2)cn1 (stereo not drawn),x,-1.6,-13.5,u,u,10µM*
O=C(O)/C=C/C(=O)NC1CC1,u,-1.7,2.7,u,5.9%,11.6%
Cc1ccc(C)c(OCCn2cc(/C=C(\C#N)C(=O)NCc3cccs3)c3ccccc32)c1,-2.1,-1.8,2.1,3.29µM*,4.65µM*,-9.2%
CCn1c(CSc2nc3ccccc3n2C)nc2ccccc21,-30.3,5.0,-5.2,-42.4%,u,-25.6%
Cc1cc(F)ccc1NC(=O)CCSc1nc(-c2ccco2)cc(C(F)(F)F)n1,-22.9,x,x,x,x,x
Cc1cc2c(cc1S(=O)(=O)Nc1cccc(C(F)(F)F)c1)OCCN2C,36.8,x,x,x,x,x
COC(=O)c1c(C)[nH]c(C=Nc2ccc(OC)cc2)c1C,30.8,-2.8,-3.9,103.9%,4.9%,22.9%
O=C(CCC1N=C2c3ccccc3N=C(SCc3ccc(F)cc3)N2C1=O)NCCc1ccccc1 (stereo not drawn),-25.3,x,x,x,x,x
O=C(NCCCO)c1cc2c([nH]c3ccccc32)c(-c2ccccc2)n1,-27.8,-1.7,-9.7,5.86µM*,u,10µM*
Cc1[nH]c2ccccc2c1C1(O)C(=O)N(Cc2ccccc2)c2ccc(Cl)cc21 (stereo not drawn),-10.0,x,x,x,x,x
CC(OC(=O)C1=Cc2ccccc2OC1)C(=O)NCc1ccco1 (stereo not drawn),6.2,22.7*,42.3,-0.4%,-2.8%,u
O=C(NCCCO)c1cc2c(cn1)[nH]c1ccccc12,31.8,26.8*,42.9,68.8%,63.3%,-4.7%
O=C(CCNc1ccc(F)cc1)c1ccco1,-13.8,52.2*,90.1*,u,5.0%,u
O=C(CCC1COc2ccccc2O1)NCC1COc2ccccc2O1 (stereo not drawn),-14.0,1.2,2.9,x,0.8%,12.5%
O=C(CSCc1nc2ccccc2[nH]1)N1CCN(c2cccc(Cl)c2)CC1,-27.0,-1.8,-9.3,u,u,-3.7%
CCOc1ccc2nc(NS(=O)(=O)Cc3ccccc3)sc2c1,33.0,20.5*,10.3,23.3%,x,8.6%
CCO[C@H]1O[C@@H]([C@H](COCc2ccccc2)OCc2ccccc2)[C@@H](OCc2ccccc2)[C@H]1O,x,x,x,4.55µM*,6.42µM*,x
CCOc1ccc(-c2csc(NC(=O)c3ccco3)n2)cc1,120.3,39.4*,98.4,10.4µM*,19.6%,-18.0%
Cc1cc(C)n(CC(C)NC(=O)c2cc(COc3ccc(F)c(F)c3)on2)n1 (stereo not drawn),-23.2,18.7*,28.2*,u,0.4%,-29.7%
O=C(N/N=C/c1coc2ccccc2c1=O)c1cn(-c2ccccc2)nc1-c1ccccc1,u,0.4,-14.1,-24.3%,-3.9%,-26.3%
COc1ccc(CCNC(=O)C2CCC(=O)N2CCc2ccccc2)cc1OC (stereo not drawn),-33.0,25.7*,124.9*,-99.6%,7.5%,13.3%

# Screening results (PubChem)
